Target: T1, GST-Dm-Relish (Drosophila melanogaster, UniProt Q94527 99-473)
T1 sequence: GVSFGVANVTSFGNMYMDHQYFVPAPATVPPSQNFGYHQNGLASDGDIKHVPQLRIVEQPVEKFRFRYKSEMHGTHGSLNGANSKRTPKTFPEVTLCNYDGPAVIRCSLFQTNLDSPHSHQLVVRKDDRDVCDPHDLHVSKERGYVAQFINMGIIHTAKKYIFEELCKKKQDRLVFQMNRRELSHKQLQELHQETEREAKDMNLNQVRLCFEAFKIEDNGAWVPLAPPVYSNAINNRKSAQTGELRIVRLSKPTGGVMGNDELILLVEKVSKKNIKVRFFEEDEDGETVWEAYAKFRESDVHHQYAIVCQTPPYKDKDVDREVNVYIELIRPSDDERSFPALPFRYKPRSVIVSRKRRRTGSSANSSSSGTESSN
Assay: protein-binding microarray (PBM); PBM: ~300 nM protein, 6 mM HEPES pH 7.8, 80 mM KCl, 0.5 mM EDTA, 0.5 mM EGTA, 6% glycerol, 35 ng/ul poly-dIdC, 1% milk, 1 h, room temperature; Ap Aiptasia and Nv Nematostella (sea anemones) / Co Capsaspora / Aq Amphimedon (sponge) / Dm Drosophila / Hu human; RHD is the Rel homology domain; high values mean tight binding
Conditions: dsDNA, one strand shown

Sequence | binding signal
CCGATTAACATCAACTATCCCCCTGATGTTAATCGGGTCTTGATTCGCTTGACGCTGCTG | 2.98 z-score
CCGATTAACATCAGGAAAGGCCCTGATGTTAATCGGGTCTTGATTCGCTTGACGCTGCTG | 5.48 z-score
CCGATTAACATCAAAAAAACACCTGATGTTAATCGGGTCTTGATTCGCTTGACGCTGCTG | 4.97 z-score
CCGATTAACATCAGGGGGGGTAATGATGTTAATCGGGTCTTGATTCGCTTGACGCTGCTG | 4.83 z-score
CCGATTAACATCACGGTGTTTCCTGATGTTAATCGGGTCTTGATTCGCTTGACGCTGCTG | 2.06 z-score
CCGATTAACATCACGGGAAGCCCTGATGTTAATCGGGTCTTGATTCGCTTGACGCTGCTG | 7.08 z-score

Target: T2, GST-Aq-NF-kB (Amphimedon queenslandica, UniProt A9Y5G7 2-389)
T2 sequence: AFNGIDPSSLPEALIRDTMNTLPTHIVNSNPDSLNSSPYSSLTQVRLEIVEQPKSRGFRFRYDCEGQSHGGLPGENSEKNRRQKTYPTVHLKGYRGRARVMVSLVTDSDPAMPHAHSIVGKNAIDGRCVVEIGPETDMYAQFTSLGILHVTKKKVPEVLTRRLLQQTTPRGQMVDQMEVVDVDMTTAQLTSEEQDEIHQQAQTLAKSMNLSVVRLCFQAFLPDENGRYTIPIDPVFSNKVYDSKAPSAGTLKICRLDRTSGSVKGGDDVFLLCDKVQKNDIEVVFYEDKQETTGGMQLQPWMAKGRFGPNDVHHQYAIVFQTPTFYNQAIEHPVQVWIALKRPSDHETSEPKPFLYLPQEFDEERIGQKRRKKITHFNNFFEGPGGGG
Assay: as above
Conditions: dsDNA, one strand shown

Sequence | binding signal
CCGATTAACATCAAAGAGCCCCCTGATGTTAATCGGGTCTTGATTCGCTTGACGCTGCTG | 5.01 z-score
CCGATTAACATCAGAAATGCCCCTGATGTTAATCGGGTCTTGATTCGCTTGACGCTGCTG | 5.32 z-score
CCGATTAACATCAAGGGGGATACTGATGTTAATCGGGTCTTGATTCGCTTGACGCTGCTG | 4.99 z-score
CCGATTAACATCAAAAGCCCCCATGATGTTAATCGGGTCTTGATTCGCTTGACGCTGCTG | 6.49 z-score
CCGATTAACATCAAACCACCCCCTGATGTTAATCGGGTCTTGATTCGCTTGACGCTGCTG | 3.77 z-score
CCGATTAACATCAGCCCCGGTGTTGATGTTAATCGGGTCTTGATTCGCTTGACGCTGCTG | 2.37 z-score
CCGATTAACATCAATTCCCCCCGTGATGTTAATCGGGTCTTGATTCGCTTGACGCTGCTG | 5.76 z-score
CCGATTAACATCAGGGGTAGAACTGATGTTAATCGGGTCTTGATTCGCTTGACGCTGCTG | 1.92 z-score
CCGATTAACATCAGGACCTTCCCTGATGTTAATCGGGTCTTGATTCGCTTGACGCTGCTG | 5.89 z-score
CCGATTAACATCACCCGGGTAAATGATGTTAATCGGGTCTTGATTCGCTTGACGCTGCTG | 1.02 z-score
CCGATTAACATCAGAAAATCACCTGATGTTAATCGGGTCTTGATTCGCTTGACGCTGCTG | 3.39 z-score
CCGATTAACATCACCCTCGAGGGTGATGTTAATCGGGTCTTGATTCGCTTGACGCTGCTG | 1.65 z-score
CCGATTAACATCAGGGCCTTTTGTGATGTTAATCGGGTCTTGATTCGCTTGACGCTGCTG | 2.46 z-score
CCGATTAACATCAATCCACCCCCTGATGTTAATCGGGTCTTGATTCGCTTGACGCTGCTG | 3.63 z-score
CCGATTAACATCAGGCGAACCCCTGATGTTAATCGGGTCTTGATTCGCTTGACGCTGCTG | 2.96 z-score
CCGATTAACATCAGGGAAACTTATGATGTTAATCGGGTCTTGATTCGCTTGACGCTGCTG | 6.43 z-score
CCGATTAACATCAGATAAACCCCTGATGTTAATCGGGTCTTGATTCGCTTGACGCTGCTG | 4.77 z-score
CCGATTAACATCAGGACATACCCTGATGTTAATCGGGTCTTGATTCGCTTGACGCTGCTG | 5.54 z-score
CCGATTAACATCAGGGGCTTCCATGATGTTAATCGGGTCTTGATTCGCTTGACGCTGCTG | 5.03 z-score
CCGATTAACATCAGGACTGCCCCTGATGTTAATCGGGTCTTGATTCGCTTGACGCTGCTG | 7.05 z-score

Sequence | binding signal
CCGATTAACATCAGGAAATACCCTGATGTTAATCGGGTCTTGATTCGCTTGACGCTGCTG | 9.37 z-score
CCGATTAACATCAGGAAGATCCCTGATGTTAATCGGGTCTTGATTCGCTTGACGCTGCTG | 5.44 z-score
CCGATTAACATCAGGGAGTGCCCTGATGTTAATCGGGTCTTGATTCGCTTGACGCTGCTG | 5.66 z-score
CCGATTAACATCACGGAAACACCTGATGTTAATCGGGTCTTGATTCGCTTGACGCTGCTG | 2.29 z-score
CCGATTAACATCAGGATATCCCCTGATGTTAATCGGGTCTTGATTCGCTTGACGCTGCTG | 7.17 z-score
CCGATTAACATCAAAAAATCACCTGATGTTAATCGGGTCTTGATTCGCTTGACGCTGCTG | 3.98 z-score
CCGATTAACATCAAGGGAATTCCTGATGTTAATCGGGTCTTGATTCGCTTGACGCTGCTG | 8.11 z-score
CCGATTAACATCAAATCCCCCCCTGATGTTAATCGGGTCTTGATTCGCTTGACGCTGCTG | 6.62 z-score
CCGATTAACATCAAGGGGGGGACTGATGTTAATCGGGTCTTGATTCGCTTGACGCTGCTG | 4.98 z-score
CCGATTAACATCACGGAAATACCTGATGTTAATCGGGTCTTGATTCGCTTGACGCTGCTG | 4.47 z-score
CCGATTAACATCAGAAAAACACCTGATGTTAATCGGGTCTTGATTCGCTTGACGCTGCTG | 3.91 z-score
CCGATTAACATCAGGTGTTTCCATGATGTTAATCGGGTCTTGATTCGCTTGACGCTGCTG | 1.98 z-score
CCGATTAACATCACGGGCTTCCCTGATGTTAATCGGGTCTTGATTCGCTTGACGCTGCTG | 4.57 z-score
CCGATTAACATCAAATAAGCCCCTGATGTTAATCGGGTCTTGATTCGCTTGACGCTGCTG | 5.74 z-score
CCGATTAACATCAACTATCCCCCTGATGTTAATCGGGTCTTGATTCGCTTGACGCTGCTG | 4.04 z-score
CCGATTAACATCAGGAAAGGCCCTGATGTTAATCGGGTCTTGATTCGCTTGACGCTGCTG | 5.31 z-score
CCGATTAACATCAAAAAAACACCTGATGTTAATCGGGTCTTGATTCGCTTGACGCTGCTG | 4.34 z-score
CCGATTAACATCAGGGGGGGTAATGATGTTAATCGGGTCTTGATTCGCTTGACGCTGCTG | 4.38 z-score
CCGATTAACATCACGGTGTTTCCTGATGTTAATCGGGTCTTGATTCGCTTGACGCTGCTG | 2.67 z-score
CCGATTAACATCACGGGAAGCCCTGATGTTAATCGGGTCTTGATTCGCTTGACGCTGCTG | 4.42 z-score
